Tests used:
Experiment in all cases: log2 ratio of Biotin-Ahx-Ub-VS probe labelling (fragment/DMSO); higher = less target engagement (more negative = stronger competition), active = hit call of the paper (q ≤ 0.05, log2 ratio ≤ -1)
Conditions in all cases: compound concentration: 200 uM; treatment time: 3 h
USP34 = USP34 (UniProt Q70CQ2)
Procedure, shortened: (§1)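 Each value is an average log2 ratio of fragment to vehicle, tested by unpaired t-test. The underlying Spectronaut label-free quantities were global-median-normalised, and only proteins with ≥2 unique peptides were included. Triplicate HEK293T lysate samples (495 µg) were exposed to fragment at 200 µM or vehicle for 3 h, then to Biotin-Ahx-Ub-VS at 0.5 µM final for 1 h, before NeutrAvidin enrichment of labelled DUBs, LysC and trypsin digestion, and diaPASEF LC-MS/MS.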

USP36 = molecular target: T1, USP36 (UniProt Q9P275)
T1 sequence (whole entry): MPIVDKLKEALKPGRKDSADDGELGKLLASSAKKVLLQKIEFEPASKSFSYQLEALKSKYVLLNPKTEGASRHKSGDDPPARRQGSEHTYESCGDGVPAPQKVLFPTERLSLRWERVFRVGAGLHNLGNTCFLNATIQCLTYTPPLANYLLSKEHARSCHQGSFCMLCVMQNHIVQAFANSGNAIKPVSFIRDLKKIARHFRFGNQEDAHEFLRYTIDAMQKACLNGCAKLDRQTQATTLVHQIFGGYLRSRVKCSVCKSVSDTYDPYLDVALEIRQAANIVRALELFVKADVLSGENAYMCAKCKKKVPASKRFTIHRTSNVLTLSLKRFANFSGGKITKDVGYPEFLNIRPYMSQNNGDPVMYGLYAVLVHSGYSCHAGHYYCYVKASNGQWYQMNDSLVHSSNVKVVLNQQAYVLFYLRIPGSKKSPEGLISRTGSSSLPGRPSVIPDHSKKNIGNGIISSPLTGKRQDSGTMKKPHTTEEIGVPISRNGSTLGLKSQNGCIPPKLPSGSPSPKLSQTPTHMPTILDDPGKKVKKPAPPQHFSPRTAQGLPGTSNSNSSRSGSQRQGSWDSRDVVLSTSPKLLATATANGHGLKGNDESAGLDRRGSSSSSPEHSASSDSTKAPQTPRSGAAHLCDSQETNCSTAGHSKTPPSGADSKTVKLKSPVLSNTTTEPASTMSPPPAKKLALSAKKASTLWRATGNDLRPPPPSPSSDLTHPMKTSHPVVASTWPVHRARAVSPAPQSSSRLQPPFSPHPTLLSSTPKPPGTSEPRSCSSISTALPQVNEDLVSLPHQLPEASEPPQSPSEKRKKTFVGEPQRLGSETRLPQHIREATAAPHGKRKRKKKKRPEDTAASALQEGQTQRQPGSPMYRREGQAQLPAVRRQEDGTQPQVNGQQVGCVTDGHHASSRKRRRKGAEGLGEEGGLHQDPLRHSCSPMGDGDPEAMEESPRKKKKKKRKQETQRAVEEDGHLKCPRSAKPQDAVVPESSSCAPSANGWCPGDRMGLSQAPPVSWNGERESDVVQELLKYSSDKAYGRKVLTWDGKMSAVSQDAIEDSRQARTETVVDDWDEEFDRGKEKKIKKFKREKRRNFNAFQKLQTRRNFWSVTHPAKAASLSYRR
Procedure, shortened: as §1

USP38 = molecular target: T2, USP38 (UniProt Q8NB14)
T2 sequence (whole entry): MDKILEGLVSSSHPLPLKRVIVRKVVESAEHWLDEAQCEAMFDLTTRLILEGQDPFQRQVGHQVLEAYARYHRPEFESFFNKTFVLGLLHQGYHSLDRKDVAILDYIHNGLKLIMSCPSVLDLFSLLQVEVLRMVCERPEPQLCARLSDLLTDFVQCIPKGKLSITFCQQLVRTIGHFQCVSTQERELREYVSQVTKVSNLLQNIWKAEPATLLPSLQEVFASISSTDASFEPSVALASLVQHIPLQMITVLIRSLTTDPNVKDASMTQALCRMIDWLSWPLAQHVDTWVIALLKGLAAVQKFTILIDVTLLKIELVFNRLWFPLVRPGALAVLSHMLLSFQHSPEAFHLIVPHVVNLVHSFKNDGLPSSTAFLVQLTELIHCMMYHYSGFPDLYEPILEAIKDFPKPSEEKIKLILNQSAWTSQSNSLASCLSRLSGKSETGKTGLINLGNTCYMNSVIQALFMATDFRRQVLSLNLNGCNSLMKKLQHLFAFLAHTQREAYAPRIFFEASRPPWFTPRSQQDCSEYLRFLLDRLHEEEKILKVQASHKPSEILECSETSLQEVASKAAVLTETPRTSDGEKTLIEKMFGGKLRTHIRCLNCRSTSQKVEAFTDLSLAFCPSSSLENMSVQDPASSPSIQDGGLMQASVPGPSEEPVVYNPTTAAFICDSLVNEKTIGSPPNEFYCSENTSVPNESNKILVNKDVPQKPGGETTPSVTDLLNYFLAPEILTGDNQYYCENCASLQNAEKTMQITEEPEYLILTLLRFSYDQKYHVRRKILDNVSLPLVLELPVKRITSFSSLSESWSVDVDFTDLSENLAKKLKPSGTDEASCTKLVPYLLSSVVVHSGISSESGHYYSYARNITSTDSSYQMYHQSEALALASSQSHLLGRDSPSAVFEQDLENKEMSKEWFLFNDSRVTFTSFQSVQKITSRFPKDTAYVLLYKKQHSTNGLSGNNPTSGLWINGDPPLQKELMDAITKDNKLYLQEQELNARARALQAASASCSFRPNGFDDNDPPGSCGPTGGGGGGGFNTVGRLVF
Procedure, shortened: as §1

USP39 = molecular target: T3, USP39 (UniProt Q53GS9)
T3 sequence (whole entry): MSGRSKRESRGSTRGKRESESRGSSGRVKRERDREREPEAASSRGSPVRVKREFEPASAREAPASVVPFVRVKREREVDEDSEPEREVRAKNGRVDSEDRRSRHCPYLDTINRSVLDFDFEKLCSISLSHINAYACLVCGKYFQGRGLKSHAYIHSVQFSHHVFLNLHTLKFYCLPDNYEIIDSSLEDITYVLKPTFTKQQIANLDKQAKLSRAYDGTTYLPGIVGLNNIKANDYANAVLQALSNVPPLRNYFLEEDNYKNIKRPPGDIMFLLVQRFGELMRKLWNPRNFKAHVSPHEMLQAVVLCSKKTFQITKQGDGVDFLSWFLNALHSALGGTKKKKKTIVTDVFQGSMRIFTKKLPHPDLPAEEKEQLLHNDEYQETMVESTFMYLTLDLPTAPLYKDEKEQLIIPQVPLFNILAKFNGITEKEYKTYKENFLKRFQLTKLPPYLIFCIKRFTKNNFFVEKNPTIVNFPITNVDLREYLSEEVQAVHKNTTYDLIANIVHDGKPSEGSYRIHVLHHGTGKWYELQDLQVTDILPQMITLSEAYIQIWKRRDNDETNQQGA
Procedure, shortened: as §1

USP4 = molecular target: T4, USP4 (UniProt Q13107)
T4 sequence (whole entry): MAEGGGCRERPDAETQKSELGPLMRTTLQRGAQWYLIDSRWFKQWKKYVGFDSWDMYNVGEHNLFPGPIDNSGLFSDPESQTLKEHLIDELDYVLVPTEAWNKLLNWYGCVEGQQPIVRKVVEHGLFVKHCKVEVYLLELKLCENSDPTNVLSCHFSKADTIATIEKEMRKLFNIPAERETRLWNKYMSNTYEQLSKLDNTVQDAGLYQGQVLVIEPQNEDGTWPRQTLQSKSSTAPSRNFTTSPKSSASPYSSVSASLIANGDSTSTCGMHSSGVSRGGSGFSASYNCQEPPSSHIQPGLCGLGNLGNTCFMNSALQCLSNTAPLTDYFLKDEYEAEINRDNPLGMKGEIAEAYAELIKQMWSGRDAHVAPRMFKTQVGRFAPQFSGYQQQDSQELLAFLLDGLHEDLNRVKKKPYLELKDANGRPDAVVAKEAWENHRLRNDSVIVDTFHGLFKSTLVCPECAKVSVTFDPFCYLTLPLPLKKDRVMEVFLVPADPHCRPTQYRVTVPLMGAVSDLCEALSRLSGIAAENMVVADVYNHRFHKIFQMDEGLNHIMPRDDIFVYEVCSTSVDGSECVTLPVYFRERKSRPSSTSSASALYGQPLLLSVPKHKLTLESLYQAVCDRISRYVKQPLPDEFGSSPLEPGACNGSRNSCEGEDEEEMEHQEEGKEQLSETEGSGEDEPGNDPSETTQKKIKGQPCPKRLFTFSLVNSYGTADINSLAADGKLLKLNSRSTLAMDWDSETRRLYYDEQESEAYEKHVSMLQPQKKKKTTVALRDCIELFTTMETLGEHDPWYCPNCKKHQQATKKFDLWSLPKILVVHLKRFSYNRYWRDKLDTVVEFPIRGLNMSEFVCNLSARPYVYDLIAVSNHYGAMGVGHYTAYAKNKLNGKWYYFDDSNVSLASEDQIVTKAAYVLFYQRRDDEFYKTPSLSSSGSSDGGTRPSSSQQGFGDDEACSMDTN
Procedure, shortened: as §1

Measured: log2 ratio of Biotin-Ahx-Ub-VS probe labelling

USP34, sequence (Q70CQ2 whole entry, the tested form may be a part): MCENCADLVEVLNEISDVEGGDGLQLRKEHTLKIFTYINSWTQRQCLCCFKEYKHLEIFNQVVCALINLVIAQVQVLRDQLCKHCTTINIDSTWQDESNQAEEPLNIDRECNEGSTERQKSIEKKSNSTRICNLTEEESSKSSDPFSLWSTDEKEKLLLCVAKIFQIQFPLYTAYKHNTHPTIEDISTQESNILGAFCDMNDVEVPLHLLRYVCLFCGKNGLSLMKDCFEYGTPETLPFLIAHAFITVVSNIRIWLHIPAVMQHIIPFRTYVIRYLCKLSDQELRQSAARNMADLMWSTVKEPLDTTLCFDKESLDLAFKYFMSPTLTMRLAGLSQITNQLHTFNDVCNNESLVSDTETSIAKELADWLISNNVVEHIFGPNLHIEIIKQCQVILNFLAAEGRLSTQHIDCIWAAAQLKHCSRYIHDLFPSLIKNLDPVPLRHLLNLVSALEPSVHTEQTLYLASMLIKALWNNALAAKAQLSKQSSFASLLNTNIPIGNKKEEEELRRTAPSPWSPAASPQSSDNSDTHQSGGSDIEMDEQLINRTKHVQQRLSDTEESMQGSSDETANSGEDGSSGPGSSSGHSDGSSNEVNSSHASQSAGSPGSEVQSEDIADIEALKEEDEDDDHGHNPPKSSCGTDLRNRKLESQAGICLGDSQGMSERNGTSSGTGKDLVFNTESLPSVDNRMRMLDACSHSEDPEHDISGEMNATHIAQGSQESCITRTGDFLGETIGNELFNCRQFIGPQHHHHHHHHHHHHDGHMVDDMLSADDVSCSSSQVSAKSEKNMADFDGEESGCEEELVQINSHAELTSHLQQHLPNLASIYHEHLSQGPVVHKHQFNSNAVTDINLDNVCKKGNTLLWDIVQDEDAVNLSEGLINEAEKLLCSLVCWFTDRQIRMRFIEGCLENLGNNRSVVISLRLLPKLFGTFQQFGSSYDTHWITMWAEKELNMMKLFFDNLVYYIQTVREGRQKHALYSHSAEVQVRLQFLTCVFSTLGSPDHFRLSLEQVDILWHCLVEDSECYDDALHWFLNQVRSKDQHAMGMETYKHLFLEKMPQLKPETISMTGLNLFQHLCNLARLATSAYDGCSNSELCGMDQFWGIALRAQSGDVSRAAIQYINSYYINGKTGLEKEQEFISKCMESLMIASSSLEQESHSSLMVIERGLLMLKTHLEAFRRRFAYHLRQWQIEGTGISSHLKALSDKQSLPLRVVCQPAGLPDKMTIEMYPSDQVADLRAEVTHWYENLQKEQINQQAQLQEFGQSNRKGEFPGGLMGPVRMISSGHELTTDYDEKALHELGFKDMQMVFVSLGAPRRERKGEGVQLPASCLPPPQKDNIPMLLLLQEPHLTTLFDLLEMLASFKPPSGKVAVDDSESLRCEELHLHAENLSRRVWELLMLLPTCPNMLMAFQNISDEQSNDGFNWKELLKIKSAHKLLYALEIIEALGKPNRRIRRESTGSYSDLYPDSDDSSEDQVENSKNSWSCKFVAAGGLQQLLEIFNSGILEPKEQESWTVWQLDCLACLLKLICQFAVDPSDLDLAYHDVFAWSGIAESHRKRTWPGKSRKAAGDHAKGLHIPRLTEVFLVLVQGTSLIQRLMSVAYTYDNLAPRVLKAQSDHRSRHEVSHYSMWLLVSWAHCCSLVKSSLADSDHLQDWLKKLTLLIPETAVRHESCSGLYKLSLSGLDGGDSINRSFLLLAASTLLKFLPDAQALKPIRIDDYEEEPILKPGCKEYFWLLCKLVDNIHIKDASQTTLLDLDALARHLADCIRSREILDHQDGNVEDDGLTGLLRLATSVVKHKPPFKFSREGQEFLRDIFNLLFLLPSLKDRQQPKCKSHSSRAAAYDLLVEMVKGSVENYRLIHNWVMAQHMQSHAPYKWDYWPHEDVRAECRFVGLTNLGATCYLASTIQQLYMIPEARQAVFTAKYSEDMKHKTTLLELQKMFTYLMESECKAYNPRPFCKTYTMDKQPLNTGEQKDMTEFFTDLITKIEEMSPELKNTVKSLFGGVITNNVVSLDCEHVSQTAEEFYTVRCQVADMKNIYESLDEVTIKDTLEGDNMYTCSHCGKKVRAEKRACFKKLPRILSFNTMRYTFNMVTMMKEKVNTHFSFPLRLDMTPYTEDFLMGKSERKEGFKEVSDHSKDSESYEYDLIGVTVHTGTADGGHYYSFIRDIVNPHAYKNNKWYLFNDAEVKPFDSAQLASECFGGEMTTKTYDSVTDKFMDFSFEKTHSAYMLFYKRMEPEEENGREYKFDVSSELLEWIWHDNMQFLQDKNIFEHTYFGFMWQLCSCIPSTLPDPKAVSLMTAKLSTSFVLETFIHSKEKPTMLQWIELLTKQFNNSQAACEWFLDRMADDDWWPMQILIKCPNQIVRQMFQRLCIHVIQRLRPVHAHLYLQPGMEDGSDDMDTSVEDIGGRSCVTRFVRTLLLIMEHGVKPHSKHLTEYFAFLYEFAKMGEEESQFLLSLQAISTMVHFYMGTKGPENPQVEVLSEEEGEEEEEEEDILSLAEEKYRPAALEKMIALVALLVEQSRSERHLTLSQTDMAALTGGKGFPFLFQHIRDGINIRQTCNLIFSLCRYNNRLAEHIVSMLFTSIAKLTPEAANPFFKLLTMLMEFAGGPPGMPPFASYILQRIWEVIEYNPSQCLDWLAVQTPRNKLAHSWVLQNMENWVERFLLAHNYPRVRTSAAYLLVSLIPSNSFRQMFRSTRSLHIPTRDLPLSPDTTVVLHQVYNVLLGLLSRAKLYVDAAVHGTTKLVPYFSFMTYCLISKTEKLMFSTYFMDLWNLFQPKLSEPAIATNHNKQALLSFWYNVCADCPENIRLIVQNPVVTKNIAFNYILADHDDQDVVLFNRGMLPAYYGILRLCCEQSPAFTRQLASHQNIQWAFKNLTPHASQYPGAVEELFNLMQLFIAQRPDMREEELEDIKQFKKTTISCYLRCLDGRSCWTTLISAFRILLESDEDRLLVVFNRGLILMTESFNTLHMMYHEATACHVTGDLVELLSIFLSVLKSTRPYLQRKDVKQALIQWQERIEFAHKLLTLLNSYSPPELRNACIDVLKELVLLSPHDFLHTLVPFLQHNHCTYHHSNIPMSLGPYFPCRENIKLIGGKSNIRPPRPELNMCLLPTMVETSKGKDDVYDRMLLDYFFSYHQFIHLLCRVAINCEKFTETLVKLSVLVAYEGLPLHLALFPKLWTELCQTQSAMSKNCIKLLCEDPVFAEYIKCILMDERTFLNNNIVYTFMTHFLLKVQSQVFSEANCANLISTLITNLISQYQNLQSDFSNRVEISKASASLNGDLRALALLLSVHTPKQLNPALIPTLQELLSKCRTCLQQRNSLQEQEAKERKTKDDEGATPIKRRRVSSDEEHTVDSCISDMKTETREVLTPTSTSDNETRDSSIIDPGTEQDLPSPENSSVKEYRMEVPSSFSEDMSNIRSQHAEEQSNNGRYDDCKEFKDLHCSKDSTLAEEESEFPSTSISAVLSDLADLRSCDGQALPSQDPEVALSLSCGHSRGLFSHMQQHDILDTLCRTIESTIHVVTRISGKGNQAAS

Cc1ccccc1CN(C)C(=O)CCl
inactive: USP34 -0.547 | USP36 -0.347 | USP38 -0.741 | USP39 -0.049 | USP4 -0.831

— the supplement of paper PMC11732987, “Enantioselective OTUD7B fragment discovery through chemoproteomics screening and high-throughput optimisation” (Communications Chemistry, 2025)
